Source: PubChem
The list is not random: actives were taken first. Their share in the collection is about 3.4%.
PLCb3 inh = PLC-beta3 (human) inhibition, primary screen; actives 0.18% (n = 370,000); Q01970; inhibition, % at 12.2 µM; AID 720704; Purified PLC-beta3, fluorogenic substrate, fluorescence; in the data active = inhibition above about 11%
ADAM17 inh = inhibits human ADAM17; inhibition, % at 6.95 µM; recombinant ADAM17, EDANS/DABCYL FRET peptide cleavage; P78536; actives 0.83% (n = 370,000);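 active = inhibition above the mean of compounds lying between control limits plus 3 SD, set per campaign, cut at about 8.5% in these data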
ADAM10 inh = inhibits human ADAM10; inhibition, % at 7 µM; actives 0.62% (n = 370,000); recombinant ADAM10, EDANS/DABCYL FRET peptide cleavage, 3 h; O14672;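 active = inhibition above a per-campaign cutoff equal to the mean of compounds falling between control-based bounds plus 3 SD, cut at about 20% in these data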
PLC-gamma1 inh = inhibitors of human phospholipase C gamma1 | purified PLC-gamma1, fluorogenic substrate, fluorescence | actives 0.84% (n = 370,000) | inhibition, % at 12.2 µM
KLK7 zymogen act = activators of human kallikrein-7 zymogen | P49862 | purified proKLK7, EDANS-DABCYL substrate fluorescence; 100% is mature enzyme control, 0% vehicle | activation, % at 7 µM | actives 0.9% (n = 370,000) | AID 652039;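 active = activation above the mean of all tested compounds plus 3 SD, computed per campaign excluding outliers beyond control limits, cut at about 13% in these data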
sPLA2-III inh = Inhibits HGIII-sPLA2 liposome hydrolysis, primary screen | Q9NZ20 | QFRET BODIPY PC-A2 liposome hydrolysis, fluorescence | inhibition, % at 12.2 µM | actives 0.56% (n = 370,000);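 active = inhibition above mean plus 3 SD of compounds lying within the high and low control bounds, cut at about 19% in these data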
Target sequence (Q9NZ20 whole entry, looked up): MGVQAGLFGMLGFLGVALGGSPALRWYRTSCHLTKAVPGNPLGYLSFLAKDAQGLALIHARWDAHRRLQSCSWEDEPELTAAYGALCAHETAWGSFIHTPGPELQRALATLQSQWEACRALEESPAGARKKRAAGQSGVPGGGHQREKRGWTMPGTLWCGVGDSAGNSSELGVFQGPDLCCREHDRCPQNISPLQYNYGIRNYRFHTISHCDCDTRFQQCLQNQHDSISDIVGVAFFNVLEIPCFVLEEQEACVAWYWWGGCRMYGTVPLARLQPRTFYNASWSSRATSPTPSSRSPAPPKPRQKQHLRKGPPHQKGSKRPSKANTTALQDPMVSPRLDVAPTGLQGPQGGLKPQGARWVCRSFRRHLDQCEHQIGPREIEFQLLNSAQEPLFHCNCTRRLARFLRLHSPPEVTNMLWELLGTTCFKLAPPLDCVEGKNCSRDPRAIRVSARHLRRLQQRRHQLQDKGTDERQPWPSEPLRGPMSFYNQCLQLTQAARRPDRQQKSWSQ
PLCgamma1 ctr = PLC-gamma1 inhibition, counter-screen for PLC-beta3 hits; inhibition, % at 12.3 µM; purified PLC-gamma1, fluorogenic substrate, fluorescence; shares compounds with PLC-gamma1 inh; AID 743258; actives 3.1% (n = 3,300)
PLCbeta3 conf = confirmation of human PLC-beta3 inhibitors; inhibition, % at 12.3 µM; shares compounds with PLC-gamma1 inh; purified PLC-beta3, fluorogenic substrate fluorescence; actives 1% (n = 3,300); AID 743261; in the data active = inhibition above about 11%
Numbers stand for hits; . = inactive; / = not tested or not shown. Rule as the data show it, unless noted: active = inhibition above about 9.5%; inactive = the rest.

SMILES | PLCb3 inh | ADAM17 inh | ADAM10 inh | PLC-gamma1 inh | KLK7 zymogen act | sPLA2-III inh | PLCgamma1 ctr | PLCbeta3 conf
COc1ccc(N2CCN(C(=O)c3ccc4c(c3)CCN4S(C)(=O)=O)CC2)cc1 | . | . | . | . | . | . | / | /
Cc1c(C(=O)OCc2nc3ccsc3c(=O)[nH]2)oc2ccccc12 | . | . | . | . | . | . | / | /
Clc1ccc(-c2c[n+](Cc3ccc(Cl)cc3Cl)c3n2CCCCC3)cc1 | . | . | . | 11 | . | . | . | .
O=C1CC(Nc2ccc(N3CCOCC3)cc2)C(=O)N1Cc1ccccc1 (centres undefined) | . | . | . | . | . | . | / | /
COC(=O)N1C[C@H](OC(=S)Nc2ccc(OC)cc2OC)[C@H]2C[C@@H]1c1ccccc1O2 | . | . | . | . | . | . | / | /
CC(C)Nc1nc(NC(C)C)nc(N(C)n2cnnc2)n1 | . | . | . | 9.9 | . | . | . | .
Oc1ccccc1/C=N/Nc1ccccc1 | . | . | . | . | . | . | / | /
COc1ccc(C(=O)NCC(C)(C)N2CCOCC2)cc1S(=O)(=O)NCc1ccc(Cl)cc1 | . | . | . | 11.7 | . | . | . | .
COc1ccccc1CC(NC(C)=O)C(=O)NC1CCN(C(=O)Nc2ccc(F)cc2)CC1 (centres undefined) | . | . | . | 11 | . | . | . | .
COc1cccc(CNS(=O)(=O)c2ccccc2Br)c1 | . | . | . | . | . | . | / | /
C=CCNc1cccc2c1S(=O)(=O)N[C@@H](C)CO2 | . | . | . | . | . | . | / | /
Oc1ccc(/C=N/NC(=S)Nc2cccnc2)c(O)c1O | . | . | . | 12 | . | . | . | .
O=C1[C@H](Cc2ccccc2)NCCCC[C@@H](c2ccc(Cl)cc2)N1Cc1ccccc1 | . | . | . | 16 | . | . | . | .
O=C(NCCc1ccccc1F)c1ccc(Sc2ccccc2Cl)c([N+](=O)[O-])c1 | . | . | . | . | . | . | / | /
CC(C)C[C@H]1COc2cc(NCCCN3CCOCC3)ccc2S(=O)(=O)N1 | . | . | . | . | . | . | / | /
CSc1ccc(C=NNC(=O)c2cc(-c3ccc(Cl)cc3)n[nH]2)cc1 | . | . | . | . | . | . | / | /
O=C1CCCC(O)=C1N=Nc1c(Cl)cc(Cl)cc1Cl | . | . | . | 10 | . | . | . | .
CCCn1c(SCC(=O)N2CCCc3ccccc32)nnc1-c1ccccn1 | . | . | . | 12 | . | . | . | .
Cn1c(=O)c(C(=O)NNC(=O)c2ccccc2Cl)c(O)c2ccccc21 | . | . | . | . | . | . | / | /
Cc1ccccc1OC(C)C(=O)Nc1ccc(S(=O)(=O)Nc2nccs2)cc1 (centres undefined) | . | . | . | . | . | . | / | /
Nc1nn(-c2cccc(F)n2)cc1-c1ccccc1 | . | . | . | . | . | . | / | /
N#CC1=C(N)NC(SCC(=O)c2ccc(Cl)cc2)=C(C#N)C12CCCC2 | . | . | . | . | . | . | / | /
CN(Cc1nc2ccccc2[nH]1)C(=O)C1CCC(=O)N(C2CCCC2)C1 (centres undefined) | . | . | . | 9.8 | . | . | . | .
Cc1ccccc1NS(=O)(=O)c1cc(C(=O)NCCC2=CCCCC2)ccc1C | . | . | . | . | . | . | / | /
O=C(c1ccncc1)N1CCCC(N2CCN(c3ccc(F)cc3)CC2)C1 (centres undefined) | . | . | . | 11 | . | . | . | .
SMILES | PLCb3 inh | ADAM17 inh | ADAM10 inh | PLC-gamma1 inh | KLK7 zymogen act | sPLA2-III inh | PLCgamma1 ctr | PLCbeta3 conf
Cc1cccc(OCCC(=O)Nc2ccc(F)c(F)c2)c1 | . | . | . | 9.7 | . | . | . | .
CCOc1ncccc1C(=O)OCC(=O)N(CC(C)C)c1c(N)n(Cc2ccccc2)c(=O)[nH]c1=O | . | . | . | . | . | . | / | /
COc1ccc(CCNC(=O)CSc2ncn[nH]2)cc1 | . | . | . | 10 | . | . | . | .
COc1ccc(/C=N/Nc2nc3ccccc3s2)cc1O | . | . | . | . | . | . | / | /
O=C(N/N=C\c1ccc(Cl)cc1)C1=NOC2COC3(CCN(c4ccc([N+](=O)[O-])cc4)CC3)OCC12 (centres undefined) | 13 | . | . | 14 | . | . | . | .
O=C(c1cc2ccccc2oc1=O)N1CCCC1 | . | . | . | 15 | . | . | . | .
O=C(O)C1CCCCC1C(=O)Nc1nccs1 (centres undefined) | . | . | . | 12 | . | . | . | .
Cc1ccc([N+](=O)[O-])cc1CN1CCN(c2ncc(Cc3ccccc3)cn2)CC1 | 14 | . | . | . | . | . | . | .
CCOC(=O)N1CCN(C(=O)C(=O)NN)CC1 | . | . | . | . | . | . | / | /
COc1ccc(C)cc1NC(=O)COC(=O)c1ccccc1SCC(=O)N1CCCC1 | . | . | . | . | . | . | / | /
S=c1[nH]nc(-c2ccc(Cl)cc2Cl)n1-c1ccccc1 | . | . | . | . | . | . | / | /
CCOC(=O)c1c(C)oc2c1c(CN1CCN(CCO)CC1)c(O)c1ccccc12 | . | . | . | . | . | . | / | /
Cc1cc(C)cc(N(CC(=O)Nc2cc(C)ccc2C)S(=O)(=O)c2c(C)[nH]c(=O)[nH]c2=O)c1 | . | . | . | 10.3 | . | . | . | .
C#CCN(C[C@H]1[C@H](OC(=O)NCCCCCC)[C@H](OC(=O)NCCCCCC)CN(C(=O)OC(C)C)N1C(=O)OC(C)C)S(=O)(=O)c1ccc(C)cc1 | . | . | . | . | . | . | / | /
COc1ccccc1C(=O)NC(=O)COc1ccc([N+](=O)[O-])cc1 | . | . | . | 9.8 | . | . | . | .
CC1CCCCC1NC(=O)CCS(=O)(=O)c1ccc(Cl)cc1 (centres undefined) | . | . | . | . | . | . | / | /
CCCS(=O)(=O)N1CCN=C1SCc1cccnc1 | . | . | . | . | . | . | / | /
COC(=O)C1=C(C)N(C)C(=NCc2cc(OC)c(OC)c(OC)c2)NC1c1ccc(Cl)cc1 (centres undefined) | 13 | . | . | . | . | . | . | .
CN(C)c1ccc(N=Nc2ccccc2C(=O)OCC(=O)N2CCCC2)cc1 | . | . | . | . | . | . | / | /
N#C/C(=C\c1ccco1)C(=O)NCC1CCCO1 (centres undefined) | 13 | . | . | 11 | . | . | . | .
Cc1ccc(NC(=O)[C@H](C)NC(=O)C2CCN(C(=O)[C@@H](N)C(C)C)CC2)cc1 | . | . | . | . | . | . | / | /
COc1ccc(/C=N/NC(=S)Nc2ccccc2)cc1COc1ccc(F)cc1 | 15.8 | . | . | 11.3 | . | . | . | .
O=C1CS(=O)(=O)c2ccccc2N1 | . | . | . | 24 | . | . | 21 | .
COc1ccc(C2C(C#N)=C(C)NC(C)=C2C#N)c(OC)c1 | . | . | . | . | . | . | / | /
